Source: PubChem BioAssay
MITF primary – blocks human microphthalmia-associated transcription factor. O75030. AlphaScreen MITF homodimerization, bead proximity signal. inhibition, % at 2.6 µM. actives 0.91% (n = 650,000); in the data active = inhibition above about 50%;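 note: 0% = vehicle wells with protein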
TEAD-YAP block – TEAD-YAP interaction inhibition; HEK-TIYL cells, TEAD-Gal4/YAP UAS-luciferase luminescence; inhibition, % at 9.12 µM; actives 1.4% (n = 640,000); in the data active = inhibition above about 32%;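 note: 0% = median of test compound wells and 100% = reference inhibitor wells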
GPR151 activ – activators of human GPR151 | Q8TDV0 | PathHunter beta-arrestin GPR151 cells, luminescence | activation, % at 11.2 µM | actives 1% (n = 650,000); in the data active = activation above about 4.9%;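 note: 0% = median of compound wells and 100% = cells with positive control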
FBW7 act – activators of human E3 ligase FBW7. Q969H0. AlphaScreen FBW7–phospho-cyclin E peptide binding, activator screen. normalized activity (activation), % at 26.1 µM. actives 0.13% (n = 650,000). AID 1259310; in the data active = normalized activity above about 1.9%;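 note: purified mutant Fbw7 with reduced substrate affinity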
Target sequence (Q969H0 whole entry, looked up): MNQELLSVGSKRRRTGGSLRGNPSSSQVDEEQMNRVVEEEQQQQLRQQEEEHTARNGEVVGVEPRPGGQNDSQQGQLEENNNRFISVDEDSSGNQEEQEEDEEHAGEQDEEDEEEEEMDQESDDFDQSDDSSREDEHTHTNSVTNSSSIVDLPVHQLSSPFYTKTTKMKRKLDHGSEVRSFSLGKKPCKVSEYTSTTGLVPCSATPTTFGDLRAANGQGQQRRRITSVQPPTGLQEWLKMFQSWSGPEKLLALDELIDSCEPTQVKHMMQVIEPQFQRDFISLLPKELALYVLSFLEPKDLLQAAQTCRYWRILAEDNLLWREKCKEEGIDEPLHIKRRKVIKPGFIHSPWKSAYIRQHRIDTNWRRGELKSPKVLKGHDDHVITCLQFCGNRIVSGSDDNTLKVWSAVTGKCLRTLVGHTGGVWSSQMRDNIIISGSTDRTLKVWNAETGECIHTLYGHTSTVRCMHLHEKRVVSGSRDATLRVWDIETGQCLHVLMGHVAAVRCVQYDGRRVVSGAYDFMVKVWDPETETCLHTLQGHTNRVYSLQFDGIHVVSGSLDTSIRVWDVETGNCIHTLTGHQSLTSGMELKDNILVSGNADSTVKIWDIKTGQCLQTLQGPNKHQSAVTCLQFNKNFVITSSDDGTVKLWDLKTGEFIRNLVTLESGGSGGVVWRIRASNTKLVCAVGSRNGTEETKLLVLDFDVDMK
* = called active by the depositor. The list is not random: actives were taken first. Their share in the collection is about 3.4%.

SMILES | MITF primary | TEAD-YAP block | GPR151 activ | FBW7 act
COc1cccc(N=C2NC(=O)/C(=C/c3ccc(OC)c(OC)c3)S2)c1 | -6 | 48* | -1 | 0
N#C/C(=C/c1ccco1)c1ccc([N+](=O)[O-])cc1 | 20 | -13 | 0 | 0
CCCc1cc(=O)n2[nH]c(COC)c(-c3ccccc3)c2n1 | 14 | 8 | 1 | 1
CCOc1ccccc1-c1cc(C(=O)N/N=C(/C)c2ccccc2)[nH]n1 | 9 | 50* | 0 | 0
CCc1cc2c(NCCc3ccccc3)ncnc2s1 | 0 | 36* | 2 | 0
CC(CN1C(=O)CCC1CCNCc1ccncc1)c1ccccc1 (centres undefined) | 6 | 14 | 0 | 0
Cc1ccc(NC(=O)N2CCCCC2C)cc1 (centres undefined) | 13 | -17 | 0 | 0
COc1ccc(CSc2n[nH]c(C)n2)cc1 | 7 | 64* | 0 | 0
CNC(=O)/C(=C\c1ccccc1)NC(=O)c1ccccc1 | 8 | -10 | 0 | 0
Cc1ccc(C)c(NC(=O)COC(=O)CSc2nnc(NC3CCCCC3)s2)c1 | 11 | 2 | 0 | 0
CCc1ccc(S(=O)(=O)N(C(C)=O)c2ccc3oc(C)c(C(=O)OC)c3c2)cc1 | 1 | 49* | 1 | 0
COC(=O)c1cc(C(=O)N2CCN(c3ccccc3OC)CC2)cc([N+](=O)[O-])c1 | -11 | 64* | 2 | 0
CCC(C)C(=O)Nc1nc2c(s1)C(=O)CC(C(=O)NCc1cc(F)ccc1F)C2 (centres undefined) | 0 | -51 | -1 | 0
COc1ccc(Nc2nc(-c3ccc(C(C)(C)C)cc3)nc3ccccc23)cc1 | 10 | 86* | 0 | 0
Cn1c(=O)c2c(ncn2Cc2cccc(I)c2)n(C)c1=O | -8 | 39* | 0 | 0
CC(=O)N1CCc2c(sc(NC(=O)Cc3cccc4ccccc34)c2C#N)C1 | -3 | 54* | 0 | 0
CNC(=O)c1ncccc1Nc1cc(Nc2ccc(C(=O)N(C)C)cn2)ncc1C(F)(F)F | -2 | 72* | 0 | 0
COc1ccc(S(=O)(=O)N2CCOc3ccccc32)cc1 | 19 | 49* | 1 | 0
Cc1cc(C)c(S(=O)(=O)Nc2ccc(Br)cc2)cc1S(=O)(=O)Nc1ccc(Br)cc1 | 18 | 13 | 0 | 0
CCOc1ccc(C2Nc3ccccc3C(=O)N2c2ccc3ccccc3c2)cc1 (centres undefined) | 1 | 74* | -7 | 0
CC(=O)Nc1ccc(CN2CCc3c(nc(N4CCCC(C)C4)[nH]c3=O)C2)cc1 (centres undefined) | -5 | 4 | 0 | 0
CC(C)(C)c1ccc(C(=O)N(Cc2ccco2)C2CCS(=O)(=O)C2)cc1 (centres undefined) | 1 | 3 | 0 | 0
COc1cc(-c2nc3nc(C)cc(C)n3n2)cc(OC)c1OC | 15 | -5 | 2 | 0
C=C[C@](C)(O)CC[C@H]1C(=C)CC[C@H]2C(C)(C)CCC[C@]12C | -18 | 5 | 0 | 0
O=C(Nc1ccccc1)c1ccc(Cl)c(S(=O)(=O)Nc2ccc(I)cc2)c1 | 4 | 36* | 0 | 0
SMILES | MITF primary | TEAD-YAP block | GPR151 activ | FBW7 act
CC(C)(C)c1ccc(Oc2c(C(F)(F)F)oc3cc(OC(=O)c4cccs4)ccc3c2=O)cc1 | -2 | 94* | 0 | 0
CC(C)(C)c1ncn(-c2ccc(Nc3nccc(-c4cn[nH]c4)n3)cc2)n1 | 2 | 63* | 0 | 0
Cc1[nH]n(-c2nc(-c3ccccc3)cs2)c(=O)c1C(c1ccccc1)C(C#N)C(N)=O (centres undefined) | -7 | 59* | 0 | 0
CCOc1ccccc1C1CC(=O)NC(SCC(=O)OC)=C1C#N (centres undefined) | 7 | 59* | 0 | 0
CCS(=O)(=O)N1CCN(C2CCCC2)CC1 | 34 | -3 | 3 | 0
Cc1ccc2c3c(ccc2n1)NC1=C(C(=O)CCC1)C3c1ccccc1C (centres undefined) | 4 | 2 | 1 | 0
COc1ccc([C@@H]2C[C@H](C(=O)NC3CCCCC3)N(C)S(=O)(=O)N2)cc1 | 5 | -4 | -1 | 0
COc1cc(Nc2nc(NC3CC3)c3ncn(Cc4ccc(C(F)(F)F)cc4)c3n2)cc(OC)c1OC | 21 | 47* | -1 | 0
CC(C)(C)NS(=O)(=O)c1ccc(Cc2ccc(S(=O)(=O)NC(C)(C)C)cc2)cc1 | -4 | 37* | -1 | 0
COc1ccc(/C=C/c2nc3ccccc3n2C)cc1 | -7 | 98* | -11 | 0
CC(=O)c1c(C)oc2ccc(NS(=O)(=O)c3c(C)cc(C)cc3C)cc12 | 0 | 37* | 2 | 0
Cc1cc(C)cc(NC(=O)c2cnc3ccc(C)cn3c2=O)c1 | -3 | 6 | -1 | 0
